# Data reported in PubChem BioAssay AID1671194 (National Center for Advancing Translational Sciences (NCATS), 2021).
# Hit rate of the full screen: of about 140,000 compounds, about 240 (0.17%) were called active. About 9% were inconclusive and are not listed. The sample as a whole holds a higher share of actives than the screen did. A number with no mark means an inactive call. The call rests on the fitted dose curve; in most records, active means well fitted inhibition curve with a large enough effect; inconclusive means small, poorly fitted or top-dose-only effect; inactive means no such curve, though single readings can be large or run the other way.
# Assay: Primary qHTS assay for inhibitors of alpha-synuclein gene (SNCA) expression; further: nearly all actives have a fitted effect of over 45% in size
# Conditions: HEK-293 SNCA-luciferase knock-in, luminescence, 24 h; series mostly up to 57.2 µM; activity change, negative = inhibition: at the top concentration
# From the text: Assay Submitter (PI): Daniel R. Scoles Ph.D.
# Department of Neurology, University of Utah, Salt Lake City, Utah
# Accumulation of alpha-synuclein is a main underlying pathological feature of Parkinson's disease (PD) and alpha-synucleinopathies, for which lowering expression of the alpha-synuclein gene (SNCA) is a potential therapeutic avenue. Using a cell-based luciferase reporter of SNCA expression we performed a quantitative high throughput screen (qHTS) of 155,885 compounds in dose response. The screening assay was generated using genome editing to insert the luciferase gene downstream and in frame of the SNCA gene in HEK-293 cells (1). A viability counterscreen using GF-AFC was used to eliminate cytotoxic and false positive compounds. After in silico analysis (clustering, removal of frequent hitter nuisance chemotypes), inhibitor compounds from the primary screen were selected for follow up and re-tested at 11-doses in the SNCA-luc cells (luciferase and GF-AFC confirmation), and in CMV-luc expressing cell line to flag general transcriptional repressors.
# Described herein are the results of the primary screen for SNCA inhibitors; decrease in luciferase signal (inhibition of the SNCA gene expression) is the desired output for this assay.
# 1. Dansithong, W., Paul, S., Scoles, D. R., Pulst, S. M., and Huynh, D. P. (2015) Generation of SNCA Cell Models Using Zinc Finger Nuclease (ZFN) Technology for Efficient High-Throughput Drug Screening. PLoS ONE 10, e0136930.
# SEQUENCE No. (e.g., 1, 2, 3, etc.); […] (e.g., Cells, Incubation, Reagent, etc.); VALUE; DESCRIPTION
# 1; Cells; 4 uL; Dispense 1500 HEK-293-SNCA-luc cells/well into Greiner 1536-well white / solid bottom tissue culture treated plate. The plate was covered with metal lids with gas-exchange holes.
# 2; Incubate; 24 hours; Incubate at 37C, 5% CO2, 95% RH.
# 3; Compounds; 23 nL; Compounds and controls were transferred via a Kalypsys Pin Tool (Wako USA) equipped with a 1536-slotted pin array. The plate was covered with metal lids with gas-exchange holes.
# 4; Incubate; 24 hours; Incubate at 37C, 5% CO2, 95% RH.
# 5; Dispense; 1 uL; Dispense Gly-Phe-7-amino-4-trifluoromethylcoumarin (GF-AFC, prepared at 125 uM in PBS) was added. The plate was covered with metal lids with gas-exchange holes.
# 6; Incubate; 30 min; Incubate at 37C, 5% CO2.
# 7; Detector; Fluorescence; Measure fluorescence with ViewLux microplate reader (PerkinElmer) equipped with 405/10 excitation and 540/25 emission filters.
# 8; Dispense; 3 uL; Dispense ONE-Glo ([…]) lucifase detection reagent was added to each well. Plates were covered with metal lids with gas-exchange holes.
# 9; Incubate; 15 min; Incubate at room temperature.
# 10; Detector; Luminescence; Measure luminescence with ViewLux microplate reader (PerkinElmer) equipped with clear filters.
# NOTES (numbers refer to sequence above)
# 1; HEK-293-SNCA-luc were cultured and suspended in phenol-red free DMEM (4.5 g/L glucose, 25 mM HEPES, cat #21063 (Thermo)).
# 3; Compounds were added to the assay plate in an 11-point intra plate dose response, 1:3 titration in DMSO with a final concentration range of […]. Vehicle-only plates, with DMSO being pin-transferred to every well, were inserted at the beginning of screening runs to confirm expected assay performance. […]
# 10; Signals were analyzed, and dose-response curves were fit using the Hill equation. […]
# Potency means the concentration at half of the fitted maximal effect.
SMILES,Potency,"activity change, negative = inhibition"
CCOC(=O)[C@H]1CN(C(=O)NC2CCCC2)[C@]2(C)C(=O)Nc3ccccc3[C@H]12,,18.1% [at 25.6 µM]
CC(=Cc1csc(C)n1)[C@@H]1C[C@H]2O[C@]2(C)CCC[C@H](C)[C@@H](O)[C@@H](C)C(=O)C(C)(C)[C@@H](O)CC(=O)O1,,-26.4%
CN(Cc1ccccc1)C[C@H]1CN2CC[C@H]1C[C@@H]2CNC(=O)Nc1ccsc1,,-2.49% [at 87.6 µM]
Cc1nc(-c2ccc(C(F)(F)F)cc2)cc([C@H]2CN3CC[C@H]2C[C@@H]3CNC(=O)C2CCC2)n1,,-32.3%
CC[C@H]1C=CC=CC[C@@H](C)[C@H](O)[C@@](C)(O)C(=O)[C@@H](C)[C@H](O)[C@@H](C)C(=O)[C@@H](C)[C@H](O)[C@@H](C)C=CC(=O)O[C@@H]2[C@@H](C)[C@H](CC1)O[C@]1(CC[C@H](C)[C@H](C[C@@H](C)O)O1)[C@H]2C,1.71 µM (active),
